Results from the supplement of paper PMC3545927.
This is one part of the list. The hit rate among all sequences tested is not known here.

B1: HC1828 (peptide)
chain: CAWTPCSGSWAGNASASA
B2: HC2212 (peptide)
chain: CAEVVTSEWVAGNASASA
B3: HC1884 (peptide)
chain: CATTPCSISWAGNASASA
B4: FS-2806 (peptide)
chain: CARSIRSSQNAGNASASA
B5: FS-3081 (peptide)
chain: CARSIRSVAIAGNASASA
B6: FS-2236 (peptide)
chain: CARSDRSVPSAGNASASA
B7: FS-1971 (peptide)
chain: CARSIRSTGSAGNASASA
B8: HC1096 (peptide)
chain: CAGEVPSTEDAGNASASA
B9: HC2479 (peptide)
chain: CAPTPCSAHLAGNASASA
B10: HC1578 (peptide)
chain: CAFAPTLWARAGNASASA
B11: HC1419 (peptide)
chain: CAAKSKFGYGAGNASASA
B12: FS-641 (peptide)
chain: CAAKSRPKRRAGNASASA
B13: FS-663 (peptide)
chain: CAHSKRRVRDAGNASASA
B14: FS-40 (peptide)
chain: CAKIARPKKRAGNASASA
B15: FS-1594 (peptide)
chain: CAHSSRPVRDAGNASASA
B16: FS-523 (peptide)
chain: CAAKSRPVRGAGNASASA
B17: FS-2873 (peptide)
chain: CAMSKRDVLDAGNASASA
B18: HC729 (peptide)
chain: CAADVIPVRRAGNASASA
B19: FS-2865 (peptide)
chain: CAHSKRKISWAGNASASA
B20: HC436 (peptide)
chain: CAGCTWMNSTAGNASASA
B21: HC1641 (peptide)
chain: CAAAGQLDLSAGNASASA
B22: HC2201 (peptide)
chain: CAEVNTSTWVAGNASASA
B23: HC91 (peptide)
chain: CAVVCKSMSYAGNASASA
B24: HC1848 (peptide)
chain: CATWPCSGSWAGNASASA
B25: HC720 (peptide)
chain: CASLTPCTCGAGNASASA
B26: HC1665 (peptide)
chain: CALEECSQHLAGNASASA
B27: FS-522 (peptide)
chain: CAAKSRPVRDAGNASASA
B28: FS-2273 (peptide)
chain: CARKSRPVSVAGNASASA

Target: furin, P09958
Sequence (P09958 whole entry): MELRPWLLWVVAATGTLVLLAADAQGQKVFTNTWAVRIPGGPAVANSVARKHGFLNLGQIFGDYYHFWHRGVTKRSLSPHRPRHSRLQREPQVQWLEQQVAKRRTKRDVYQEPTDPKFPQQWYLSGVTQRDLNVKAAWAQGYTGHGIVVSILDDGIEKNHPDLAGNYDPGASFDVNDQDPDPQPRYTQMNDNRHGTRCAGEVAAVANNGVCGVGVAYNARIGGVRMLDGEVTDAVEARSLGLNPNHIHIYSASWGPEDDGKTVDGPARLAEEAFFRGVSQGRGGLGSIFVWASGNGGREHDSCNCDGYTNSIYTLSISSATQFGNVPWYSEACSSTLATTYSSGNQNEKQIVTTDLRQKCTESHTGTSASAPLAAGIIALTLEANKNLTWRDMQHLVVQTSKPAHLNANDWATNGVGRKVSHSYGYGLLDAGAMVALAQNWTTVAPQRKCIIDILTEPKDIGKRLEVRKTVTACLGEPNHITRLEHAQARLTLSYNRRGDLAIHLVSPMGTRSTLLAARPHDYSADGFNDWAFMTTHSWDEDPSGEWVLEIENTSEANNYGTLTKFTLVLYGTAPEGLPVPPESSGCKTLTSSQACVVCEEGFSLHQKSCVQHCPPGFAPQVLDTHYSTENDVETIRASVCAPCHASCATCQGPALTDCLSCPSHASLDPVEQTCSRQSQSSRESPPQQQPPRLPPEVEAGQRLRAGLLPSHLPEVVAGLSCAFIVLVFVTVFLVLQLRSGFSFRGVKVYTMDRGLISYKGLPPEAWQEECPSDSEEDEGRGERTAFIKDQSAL
Experiment: furin cleavage Z-score vs untreated control; higher = more cleavage, active = 3.5 or more, inactive = 1 or less, 8 variable residues between constant flanks
In short: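 The cleavage Z-score was derived for purified furin acting on 8-mer peptides held on magnetic beads and fused to a cDNA oligonucleotide. Digests lasted 7.5, 15 or 30 min at 1:10 enzyme:substrate in 50 mM HEPES pH 7.5 with CaCl2 and NaCl. Sequencing counts of released DNA, log-transformed against furin-free reactions, were lowess-adjusted and scaled by median absolute deviation.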

Sequence | furin cleavage Z-score (7.5 min) | furin cleavage Z-score (15 min) | furin cleavage Z-score (30 min)
B1 | -0.899 (inactive) | -0.739 (inactive) | -0.599 (inactive)
B2 | 0.969 (inactive) | -0.725 (inactive) | -0.598 (inactive)
B3 | 1.02 | 2.64 | 0.615 (inactive)
B4 | 3.82 (active) | 4.88 (active) | 5.06 (active)
B5 | -0.459 (inactive) | 0.367 (inactive) | 2.74
B6 | -0.464 (inactive) | -1.02 (inactive) | -0.799 (inactive)
B7 | 8.51 (active) | 7.83 (active) | 8.71 (active)
B8 | -0.773 (inactive) | -0.136 (inactive) | 0.506 (inactive)
B9 | -0.112 (inactive) | 0.764 (inactive) | 1.86
B10 | 0.686 (inactive) | -1.55 (inactive) | 0.247 (inactive)
B11 | 0.282 (inactive) | 0.423 (inactive) | 0.234 (inactive)
B12 | 10.7 (active) | 12 (active) | 8.13 (active)
B13 | 13.2 (active) | 12.9 (active) | 9.58 (active)
B14 | 0.288 (inactive) | -0.123 (inactive) | -0.964 (inactive)
B15 | 6.49 (active) | 7.91 (active) | 7.38 (active)
B16 | 6.42 (active) | 5.25 (active) | 5.42 (active)
B17 | -0.828 (inactive) | -0.533 (inactive) | -0.677 (inactive)
B18 | -0.626 (inactive) | 1.64 | 0.64 (inactive)
B19 | 1.39 | 0.543 (inactive) | 1.88
B20 | 0.97 (inactive) | 0.0364 (inactive) | 1.16
B21 | -0.412 (inactive) | 0.71 (inactive) | -1.04 (inactive)
B22 | 0.639 (inactive) | 0.541 (inactive) | 1.06
B23 | -0.0467 (inactive) | 0.255 (inactive) | 0.551 (inactive)
B24 | -0.614 (inactive) | -1.25 (inactive) | -0.879 (inactive)
B25 | -1.42 (inactive) | -1.23 (inactive) | -1.24 (inactive)
B26 | 0.42 (inactive) | 0.627 (inactive) | 0.0701 (inactive)
B27 | 8.85 (active) | 8.99 (active) | 6.37 (active)
B28 | 0.443 (inactive) | -0.359 (inactive) | 1.47
